Our source for the inhibition values is ChEMBL document CHEMBL1961873, “Compounds: GSK PKIS; Assays: Nanosyn kinase panel” (2012).

SMILES strings stand for the structures.

Experiment [1] deals with High affinity nerve growth factor receptor (Homo sapiens) (UniProt P04629). The note with it: at 1 µM.
For experiment [2], the target named is BDNF/NT-3 growth factors receptor (Homo sapiens) (UniProt Q16620). Conditions: at 0.1 µM.
The target is the same in experiment [3]. Conditions: at 1 µM.
Experiment [4] has as its target NT-3 growth factor receptor (Homo sapiens) (UniProt Q16288). The note with it: at 0.1 µM.
Experiment [5] has the same target. The note with it: at 1 µM.
For experiment [6], the target named is T1, Tyrosine-protein kinase TXK (Homo sapiens) (UniProt P42681).
T1 sequence (whole entry): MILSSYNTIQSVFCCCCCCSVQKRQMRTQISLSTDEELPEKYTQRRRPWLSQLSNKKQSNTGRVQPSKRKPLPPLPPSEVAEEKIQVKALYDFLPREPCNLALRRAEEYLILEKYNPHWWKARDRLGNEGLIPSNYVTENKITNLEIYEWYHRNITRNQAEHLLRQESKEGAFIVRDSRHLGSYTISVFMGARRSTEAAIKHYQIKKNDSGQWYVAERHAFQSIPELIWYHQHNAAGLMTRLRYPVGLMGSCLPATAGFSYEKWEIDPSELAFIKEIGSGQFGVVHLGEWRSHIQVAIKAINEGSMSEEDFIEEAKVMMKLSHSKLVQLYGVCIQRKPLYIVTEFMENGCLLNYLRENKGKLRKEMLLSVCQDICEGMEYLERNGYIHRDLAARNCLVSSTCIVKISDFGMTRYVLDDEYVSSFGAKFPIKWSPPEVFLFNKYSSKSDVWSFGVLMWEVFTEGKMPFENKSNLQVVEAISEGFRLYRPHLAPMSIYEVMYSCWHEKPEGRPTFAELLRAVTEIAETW
Conditions: at 0.1 µM.

The target of experiment [7] is T1, Tyrosine-protein kinase TXK (Homo sapiens). The note with it: at 1 µM.
Experiment [8] deals with Non-receptor tyrosine-protein kinase TYK2 (Homo sapiens) (UniProt P29597). Conditions: at 0.1 µM.
Experiment [9] addresses T2, Dual specificity protein kinase TTK (Homo sapiens) (UniProt P33981).
T2 sequence (whole entry): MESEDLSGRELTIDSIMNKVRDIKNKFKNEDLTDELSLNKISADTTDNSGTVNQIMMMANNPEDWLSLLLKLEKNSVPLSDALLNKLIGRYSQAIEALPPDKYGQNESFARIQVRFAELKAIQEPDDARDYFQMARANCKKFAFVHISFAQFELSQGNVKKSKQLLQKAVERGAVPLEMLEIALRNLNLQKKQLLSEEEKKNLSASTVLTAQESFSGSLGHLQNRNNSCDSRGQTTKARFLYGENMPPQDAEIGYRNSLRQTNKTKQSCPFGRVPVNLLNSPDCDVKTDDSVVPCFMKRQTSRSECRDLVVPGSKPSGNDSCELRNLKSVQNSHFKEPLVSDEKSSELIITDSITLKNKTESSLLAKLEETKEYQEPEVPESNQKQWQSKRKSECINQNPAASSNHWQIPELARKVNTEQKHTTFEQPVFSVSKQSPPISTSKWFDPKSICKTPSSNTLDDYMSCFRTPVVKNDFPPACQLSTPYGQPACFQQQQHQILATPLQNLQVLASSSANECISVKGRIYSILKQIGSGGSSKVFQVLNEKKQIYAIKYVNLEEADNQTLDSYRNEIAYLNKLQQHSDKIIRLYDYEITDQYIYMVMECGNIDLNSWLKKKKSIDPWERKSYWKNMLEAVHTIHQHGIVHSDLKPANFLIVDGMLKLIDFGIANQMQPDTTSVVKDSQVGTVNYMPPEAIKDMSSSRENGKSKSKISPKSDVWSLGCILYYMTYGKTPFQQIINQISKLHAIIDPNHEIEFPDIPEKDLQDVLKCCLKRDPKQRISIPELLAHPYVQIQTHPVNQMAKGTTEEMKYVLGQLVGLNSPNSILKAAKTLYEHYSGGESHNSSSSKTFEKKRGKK
Conditions: at 1 µM.

Experiment [10] concerns the target T3, Aurora kinase A (Homo sapiens) (UniProt O14965).
T3 sequence (whole entry): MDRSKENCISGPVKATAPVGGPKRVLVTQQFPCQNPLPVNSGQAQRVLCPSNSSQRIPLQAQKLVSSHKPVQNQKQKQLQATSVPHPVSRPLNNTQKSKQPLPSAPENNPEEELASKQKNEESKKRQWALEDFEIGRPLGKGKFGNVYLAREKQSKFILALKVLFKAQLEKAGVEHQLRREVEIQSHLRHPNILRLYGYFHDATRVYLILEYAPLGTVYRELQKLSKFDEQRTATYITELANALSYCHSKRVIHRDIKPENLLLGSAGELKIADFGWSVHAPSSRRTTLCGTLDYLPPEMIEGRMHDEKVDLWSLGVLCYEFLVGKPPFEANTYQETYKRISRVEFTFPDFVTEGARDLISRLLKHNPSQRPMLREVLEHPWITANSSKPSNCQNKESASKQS
Conditions: at 0.1 µM.

Experiment [11] concerns the target T3, Aurora kinase A (Homo sapiens). Conditions: at 1 µM.
Experiment [12] concerns the target Aurora kinase B (Homo sapiens) (UniProt Q96GD4). Conditions: at 0.1 µM.
The target is the same in experiment [13]. Conditions: at 1 µM.
Experiment [14] concerns the target T4, Aurora kinase C (Homo sapiens) (UniProt Q9UQB9).
T4 sequence (whole entry): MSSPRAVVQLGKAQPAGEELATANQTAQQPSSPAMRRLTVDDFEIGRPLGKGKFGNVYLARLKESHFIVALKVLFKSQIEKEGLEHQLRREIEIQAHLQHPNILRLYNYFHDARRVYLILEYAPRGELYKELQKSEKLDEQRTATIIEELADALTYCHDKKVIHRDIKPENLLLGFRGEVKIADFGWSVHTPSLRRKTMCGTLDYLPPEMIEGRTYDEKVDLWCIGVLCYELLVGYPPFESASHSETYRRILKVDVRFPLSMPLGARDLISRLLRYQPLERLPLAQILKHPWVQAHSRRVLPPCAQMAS
Conditions: at 0.1 µM.

Experiment [15] addresses T4, Aurora kinase C (Homo sapiens). The note with it: at 1 µM.
In experiment [16] the target is Serine/threonine-protein kinase 10 (Homo sapiens) (UniProt O94804). Conditions: at 0.1 µM.
The target is the same in experiment [17]. Conditions: at 1 µM.
Experiment [18] deals with T5, Mitogen-activated protein kinase kinase kinase kinase 2 (Homo sapiens) (UniProt Q12851).
T5 sequence (whole entry): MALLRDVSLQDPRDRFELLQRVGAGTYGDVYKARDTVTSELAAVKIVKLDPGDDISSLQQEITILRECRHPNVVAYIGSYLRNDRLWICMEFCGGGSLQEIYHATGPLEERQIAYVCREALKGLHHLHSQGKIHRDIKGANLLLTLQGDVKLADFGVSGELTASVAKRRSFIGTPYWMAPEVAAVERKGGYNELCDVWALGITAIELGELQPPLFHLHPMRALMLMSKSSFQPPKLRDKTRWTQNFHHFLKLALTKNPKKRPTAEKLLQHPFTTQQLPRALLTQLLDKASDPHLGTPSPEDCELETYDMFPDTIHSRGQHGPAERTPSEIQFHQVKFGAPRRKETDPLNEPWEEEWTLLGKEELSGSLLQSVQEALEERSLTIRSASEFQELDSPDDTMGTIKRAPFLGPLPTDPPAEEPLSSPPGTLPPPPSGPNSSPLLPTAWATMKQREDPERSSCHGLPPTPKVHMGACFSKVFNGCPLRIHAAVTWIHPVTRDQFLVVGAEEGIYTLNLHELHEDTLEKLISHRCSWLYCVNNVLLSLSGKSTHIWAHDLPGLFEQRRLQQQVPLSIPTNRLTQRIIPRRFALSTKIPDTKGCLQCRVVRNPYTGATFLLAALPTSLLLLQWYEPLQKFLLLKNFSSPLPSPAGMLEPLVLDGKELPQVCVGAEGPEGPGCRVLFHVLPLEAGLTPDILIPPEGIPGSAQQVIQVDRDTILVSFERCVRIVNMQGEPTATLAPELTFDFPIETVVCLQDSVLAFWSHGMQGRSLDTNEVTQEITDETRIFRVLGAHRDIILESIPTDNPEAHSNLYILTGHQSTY
The note with it: at 0.1 µM.

Experiment [19] addresses T5, Mitogen-activated protein kinase kinase kinase kinase 2 (Homo sapiens). The note with it: at 1 µM.
In experiment [20] the target is Mitogen-activated protein kinase kinase kinase kinase 4 (Homo sapiens) (UniProt O95819). The note with it: at 0.1 µM.

Chain of Serine/threonine-protein kinase 10 (Homo sapiens) (O94804 whole entry, looked up): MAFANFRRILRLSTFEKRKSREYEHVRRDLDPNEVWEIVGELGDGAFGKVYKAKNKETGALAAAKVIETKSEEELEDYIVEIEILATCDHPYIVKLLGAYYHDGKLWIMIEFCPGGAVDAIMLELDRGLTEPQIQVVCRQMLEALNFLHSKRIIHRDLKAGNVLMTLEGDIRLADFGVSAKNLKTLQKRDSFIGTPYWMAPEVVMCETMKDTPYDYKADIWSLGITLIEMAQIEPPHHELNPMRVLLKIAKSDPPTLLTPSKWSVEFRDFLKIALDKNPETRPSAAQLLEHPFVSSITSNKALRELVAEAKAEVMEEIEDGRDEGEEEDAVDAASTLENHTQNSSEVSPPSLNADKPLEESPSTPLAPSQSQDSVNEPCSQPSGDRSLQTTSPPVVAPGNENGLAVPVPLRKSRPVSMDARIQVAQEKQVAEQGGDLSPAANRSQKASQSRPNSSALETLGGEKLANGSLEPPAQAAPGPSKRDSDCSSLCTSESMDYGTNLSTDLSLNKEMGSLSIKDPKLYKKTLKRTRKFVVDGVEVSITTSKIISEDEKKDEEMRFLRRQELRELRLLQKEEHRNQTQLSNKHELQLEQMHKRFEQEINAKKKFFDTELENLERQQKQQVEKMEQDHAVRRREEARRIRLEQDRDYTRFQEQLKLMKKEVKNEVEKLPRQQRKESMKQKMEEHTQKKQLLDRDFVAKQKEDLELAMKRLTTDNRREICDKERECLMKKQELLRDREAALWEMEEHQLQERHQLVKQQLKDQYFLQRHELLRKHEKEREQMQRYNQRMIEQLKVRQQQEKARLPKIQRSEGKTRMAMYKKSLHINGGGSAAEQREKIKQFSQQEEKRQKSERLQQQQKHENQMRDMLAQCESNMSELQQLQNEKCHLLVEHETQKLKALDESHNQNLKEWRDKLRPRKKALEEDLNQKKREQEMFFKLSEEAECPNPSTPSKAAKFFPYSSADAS
Chain of High affinity nerve growth factor receptor (Homo sapiens) (P04629 33-796 limits assumed): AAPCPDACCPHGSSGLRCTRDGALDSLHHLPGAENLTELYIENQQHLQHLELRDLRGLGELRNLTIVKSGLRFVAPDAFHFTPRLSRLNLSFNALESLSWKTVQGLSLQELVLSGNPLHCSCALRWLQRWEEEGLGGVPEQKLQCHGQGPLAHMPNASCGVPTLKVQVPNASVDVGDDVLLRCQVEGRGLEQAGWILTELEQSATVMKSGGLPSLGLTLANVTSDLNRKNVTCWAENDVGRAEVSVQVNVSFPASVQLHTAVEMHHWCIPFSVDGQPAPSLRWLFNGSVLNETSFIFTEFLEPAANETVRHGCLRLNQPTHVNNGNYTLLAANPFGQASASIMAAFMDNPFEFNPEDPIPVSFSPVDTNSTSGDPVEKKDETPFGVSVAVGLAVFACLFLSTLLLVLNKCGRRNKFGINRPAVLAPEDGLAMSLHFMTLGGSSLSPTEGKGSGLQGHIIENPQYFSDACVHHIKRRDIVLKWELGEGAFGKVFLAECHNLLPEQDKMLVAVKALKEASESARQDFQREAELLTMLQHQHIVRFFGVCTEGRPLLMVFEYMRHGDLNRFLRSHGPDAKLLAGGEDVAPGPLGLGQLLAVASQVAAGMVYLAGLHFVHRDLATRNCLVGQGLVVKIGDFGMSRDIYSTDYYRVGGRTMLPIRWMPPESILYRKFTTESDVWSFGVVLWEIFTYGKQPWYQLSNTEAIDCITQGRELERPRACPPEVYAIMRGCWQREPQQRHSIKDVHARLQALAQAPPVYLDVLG
Chain of BDNF/NT-3 growth factors receptor (Homo sapiens) (Q16620 32-822 limits assumed): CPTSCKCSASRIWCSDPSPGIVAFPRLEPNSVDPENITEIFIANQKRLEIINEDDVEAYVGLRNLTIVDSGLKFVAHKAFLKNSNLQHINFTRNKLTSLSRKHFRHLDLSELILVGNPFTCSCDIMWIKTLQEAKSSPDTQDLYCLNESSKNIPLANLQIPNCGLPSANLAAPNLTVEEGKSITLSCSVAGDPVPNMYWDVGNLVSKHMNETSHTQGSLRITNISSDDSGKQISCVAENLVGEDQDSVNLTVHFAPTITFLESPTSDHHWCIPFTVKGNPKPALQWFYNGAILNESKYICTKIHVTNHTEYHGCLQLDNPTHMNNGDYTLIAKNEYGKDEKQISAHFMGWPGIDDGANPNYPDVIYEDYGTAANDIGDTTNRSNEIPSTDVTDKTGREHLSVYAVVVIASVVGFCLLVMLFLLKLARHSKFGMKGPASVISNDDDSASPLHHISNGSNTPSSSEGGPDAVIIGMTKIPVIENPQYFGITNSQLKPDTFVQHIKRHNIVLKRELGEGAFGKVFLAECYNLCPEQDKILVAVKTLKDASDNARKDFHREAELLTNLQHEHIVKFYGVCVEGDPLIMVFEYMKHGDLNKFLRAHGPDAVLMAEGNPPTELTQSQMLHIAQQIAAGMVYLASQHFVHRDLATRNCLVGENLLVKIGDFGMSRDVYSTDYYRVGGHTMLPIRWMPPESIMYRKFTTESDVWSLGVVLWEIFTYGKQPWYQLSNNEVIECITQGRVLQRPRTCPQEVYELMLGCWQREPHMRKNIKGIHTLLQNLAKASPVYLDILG
Chain of Non-receptor tyrosine-protein kinase TYK2 (Homo sapiens) (P29597 whole entry): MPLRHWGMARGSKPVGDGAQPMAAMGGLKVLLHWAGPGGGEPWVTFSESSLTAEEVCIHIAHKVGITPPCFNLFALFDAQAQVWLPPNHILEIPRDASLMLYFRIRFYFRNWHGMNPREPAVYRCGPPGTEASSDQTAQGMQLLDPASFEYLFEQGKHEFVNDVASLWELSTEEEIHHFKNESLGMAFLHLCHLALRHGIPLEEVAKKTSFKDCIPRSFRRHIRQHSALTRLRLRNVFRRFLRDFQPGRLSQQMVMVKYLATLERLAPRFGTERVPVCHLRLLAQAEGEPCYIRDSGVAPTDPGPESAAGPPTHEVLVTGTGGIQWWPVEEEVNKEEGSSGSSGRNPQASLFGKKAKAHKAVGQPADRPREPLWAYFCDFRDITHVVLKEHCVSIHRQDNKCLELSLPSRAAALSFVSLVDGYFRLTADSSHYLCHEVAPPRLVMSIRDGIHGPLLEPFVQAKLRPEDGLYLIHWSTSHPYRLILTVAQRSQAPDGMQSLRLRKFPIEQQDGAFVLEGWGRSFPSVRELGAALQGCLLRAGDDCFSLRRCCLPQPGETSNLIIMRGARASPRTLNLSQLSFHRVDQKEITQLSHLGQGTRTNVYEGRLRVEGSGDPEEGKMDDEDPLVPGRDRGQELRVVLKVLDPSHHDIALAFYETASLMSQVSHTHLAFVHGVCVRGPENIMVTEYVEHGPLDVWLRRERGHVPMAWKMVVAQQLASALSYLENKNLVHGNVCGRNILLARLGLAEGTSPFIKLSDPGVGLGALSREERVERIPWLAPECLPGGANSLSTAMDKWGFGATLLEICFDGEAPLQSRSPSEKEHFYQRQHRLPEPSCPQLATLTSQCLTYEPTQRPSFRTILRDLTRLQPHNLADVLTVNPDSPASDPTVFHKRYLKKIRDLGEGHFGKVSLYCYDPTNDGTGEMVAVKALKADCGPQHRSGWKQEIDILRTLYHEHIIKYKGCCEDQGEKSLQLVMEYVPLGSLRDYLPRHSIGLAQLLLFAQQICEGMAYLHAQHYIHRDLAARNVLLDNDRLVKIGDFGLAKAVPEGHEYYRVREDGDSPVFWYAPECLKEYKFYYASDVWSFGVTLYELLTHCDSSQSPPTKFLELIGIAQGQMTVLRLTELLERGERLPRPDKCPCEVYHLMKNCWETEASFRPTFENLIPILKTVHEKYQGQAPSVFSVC
Chain of Aurora kinase B (Homo sapiens) (Q96GD4 whole entry): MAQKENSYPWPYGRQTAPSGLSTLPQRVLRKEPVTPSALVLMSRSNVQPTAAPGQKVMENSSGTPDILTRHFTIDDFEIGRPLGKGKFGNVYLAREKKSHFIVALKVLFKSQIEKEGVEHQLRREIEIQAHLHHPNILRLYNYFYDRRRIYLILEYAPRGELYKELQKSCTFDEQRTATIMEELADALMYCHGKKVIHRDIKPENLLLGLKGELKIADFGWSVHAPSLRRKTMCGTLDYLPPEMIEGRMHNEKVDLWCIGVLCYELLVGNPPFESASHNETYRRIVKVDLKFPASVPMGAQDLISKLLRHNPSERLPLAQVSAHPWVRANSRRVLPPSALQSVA
Chain of NT-3 growth factor receptor (Homo sapiens) (Q16288 32-839 limits assumed): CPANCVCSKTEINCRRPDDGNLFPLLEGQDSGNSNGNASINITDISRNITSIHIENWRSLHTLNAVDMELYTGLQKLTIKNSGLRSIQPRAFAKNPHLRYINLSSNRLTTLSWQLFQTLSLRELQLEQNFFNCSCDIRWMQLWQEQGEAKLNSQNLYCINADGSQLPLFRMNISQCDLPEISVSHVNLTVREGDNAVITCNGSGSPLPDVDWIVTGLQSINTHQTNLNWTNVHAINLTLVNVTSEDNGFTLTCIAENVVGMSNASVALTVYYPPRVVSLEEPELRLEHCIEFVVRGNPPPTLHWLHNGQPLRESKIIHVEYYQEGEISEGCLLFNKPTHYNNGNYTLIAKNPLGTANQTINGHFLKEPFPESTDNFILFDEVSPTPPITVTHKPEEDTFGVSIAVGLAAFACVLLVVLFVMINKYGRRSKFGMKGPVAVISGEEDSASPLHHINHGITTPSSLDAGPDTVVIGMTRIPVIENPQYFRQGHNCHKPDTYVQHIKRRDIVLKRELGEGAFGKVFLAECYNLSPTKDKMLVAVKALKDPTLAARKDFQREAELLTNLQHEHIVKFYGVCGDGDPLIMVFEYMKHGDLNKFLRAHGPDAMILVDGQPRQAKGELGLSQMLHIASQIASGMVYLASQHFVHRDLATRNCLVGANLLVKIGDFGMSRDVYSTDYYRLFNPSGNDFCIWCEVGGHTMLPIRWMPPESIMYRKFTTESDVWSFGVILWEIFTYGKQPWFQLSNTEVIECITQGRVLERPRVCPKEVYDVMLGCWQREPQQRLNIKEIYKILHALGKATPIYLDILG

A word on the inhibition: it is the drop in the measured response relative to a control, in per cent. Consider `COc1ccc(-c2cc(-c3c[nH]nc3-c3ccccn3)ccn2)cc1`, for which the inhibition in experiment [1] stood at 3.12%; in [2] it was 3.7%; in experiment [3] it was 3.9%; in experiment [4], 3.2%; in [5], 5.62%; in experiment [6], 1.77%. Besides, the inhibition in [7] was 3.18%; in [8], -6.95%; in experiment [9], 10.5%; in experiment [10], 3.7%; in experiment [11] it was 5.58%; in [12] it was 4.41%. Also, the inhibition in experiment [13] is 5.71%; in experiment [14] it was 2.12%; in experiment [15], -1.66%; in experiment [16], 5.75%; in [17] it was 8.57%; in [18] it was 1.74%. For the same compound, the inhibition in experiment [19] stood at 2.15%; in experiment [20], 35.5%.
Consider `COC(=O)Nc1nc2ccc(Oc3ccc(NC(=O)Nc4cccc(Cl)c4)cc3)cc2[nH]1`, for which the inhibition in experiment [1] is 41.6%; in experiment [2] it was 8.53%; in experiment [3] it was 22%; in experiment [4] it was 11.7%; in experiment [5], 26.1%; in experiment [6], 0.76%. The inhibition in [7] is 2.29%; in experiment [8], 2%; in experiment [9] it was 3.42%; in [10], 2.85%; in experiment [11], 0.65%; in experiment [12], 16%. Besides, the inhibition in experiment [13] came to 22.7%; in experiment [14], 16.6%; in [15], 35.3%; in [16], 14.1%; in [17], 27.1%; in experiment [18], 0.77%. For the same compound, the results for the inhibition in [19] and in experiment [20] were 7.45% and 0.19%, respectively.
`CCn1c(-c2nonc2N)nc2c(C#CC(C)(C)O)nc(OC[C@H](N)c3ccccc3)cc21`: the inhibition was determined as 3.54% in experiment [1]; 1.58% in experiment [2]; 2.5% in experiment [3]; 1.64% in experiment [4]; 6.42% in experiment [5]; 7.32% in experiment [6]. Further, the inhibition in experiment [7] is 3.73%; in experiment [8] it was -2.11%; in [9] it was 11.2%; in [10] it was 2.4%; in experiment [11] it was 2.98%; in [12] it was 3.29%. Also, the inhibition in experiment [13] stood at 5.24%; in [14], 1.89%; in experiment [15], 2.08%; in [16], 7.07%; in experiment [17], 28.8%; in experiment [18], 3.33%. The values for the inhibition in experiment [19] and in experiment [20] were 16% and 4.79%, respectively.
